In ChEMBL document CHEMBL4513216, “Probing the Open Global Health Chemical Diversity Library for Multistage-Active Starting Points for Next-Generation Antimalarials” (ACS Infect Dis, 2020):
The campaign covered roughly 69,000 compounds. About 8,600 (12%) showed an effect of 50% or more. What follows is part of a selection rich in strong results, with near analogues and random picks from the rest.

What follows are molecules tested on Plasmodium berghei (assay: Screen against P. berghei liver stage (PbLuc), transformed with Luciferase, at 10uM). Details: tested at 10 uM.
Format: functional, HepG2
In the case of `CCS(=O)(=O)N[C@H]1CN(CC(C)(C)N2CCOCC2)C[C@@H]1C1CC1`, the INHIBITION is reported as 18.5%. For `CC(C)c1nnc2n1CCN(Cc1cc(Cl)c3c(c1)OCCO3)C2`, the INHIBITION was 10.1%. For `CCN1Cc2ccccc2CC2(CCN(CC3CCC3)CC2)C1=O`, the INHIBITION was 36.5%. Work on `Cc1nc(CN2C[C@@H]3CN(C(=O)[C@H]4CCCO4)C[C@@H]3C2=O)cs1` yielded an INHIBITION of 19.4%. `O=c1[nH]c2cn(-c3ccc(Cl)cc3)c(=O)n2[nH]1` showed an INHIBITION of -20.6%. Work on `C=CNC(=O)c1nnc2ccc(N3CCOCC3)cc2n1` yielded an INHIBITION of 11%. Molecule `Fc1cccc(CN2C[C@@H]3COC[C@]3(COCc3ccncc3)C2)c1` has an INHIBITION of 49.7%. Molecule `COc1ccc(CN2CC[C@H](O)[C@@H]2Cc2cnn(C)c2)cc1` has an INHIBITION of 47.4%. `CC1(C)CC1(C(=O)N1CC(c2cccnc2)C1)c1ccc(F)cc1` (centres undefined) gave an INHIBITION of 21.2%. For `Cc1cc(C2CCCCN2C(=O)CN2C(=O)OC(C)(C)C2=O)no1` (centres undefined), the INHIBITION was 47.2%. Work on `CN1CCN(C(=O)c2ccc3c(c2)nc(N2CCOCC2)n3C)CC1=O` yielded an INHIBITION of -18.9%. For `O=C(CN1CCOC(CNc2cccnn2)C1)N1CCCCC1` (centres undefined), the INHIBITION was -55.4%. For `Cc1cc(NC(=O)CCN2CCCC2Cn2cccn2)no1` (centres undefined), the INHIBITION was 31.9%. In the case of `O=C(CN1C=Nc2ccccc2S1(=O)=O)NCCc1cccs1`, the INHIBITION is reported as 53.8%. Molecule `Cc1noc(-c2ccc(N3CCC[C@H]3CO)nc2)n1` has an INHIBITION of 17.6%. With `CNC(=O)CCNC(=O)Nc1cccc(Cl)c1SC(F)F` the INHIBITION was 60.3%. With `O=c1cnc2ccccc2n1CCCn1ccnc1` the INHIBITION was 34%. `CN(Cc1ccc(C2CC(=O)Nc3cc4[nH]ncc4cc32)o1)S(C)(=O)=O` (centres undefined) gave an INHIBITION of 70.2%. `O=C(CN1CCCC1Cn1cncn1)NCCOc1cccc(F)c1` (centres undefined) gave an INHIBITION of 20.1%. `Cc1cccc(NC(=O)N2CCCn3cnc(CN(C)C(C)C)c3C2)c1` showed an INHIBITION of -6.3%. `COc1ccc(CN(C)Cn2cc(C)n(-c3cc(C)on3)c2=O)cc1` showed an INHIBITION of 19.3%. In the case of `CC(C)(C)CN1CCCC12CCN(S(=O)(=O)c1ccccc1)C2` (centres undefined), the INHIBITION is reported as 78.8%. Molecule `CC(C)CN1CCN(C(=O)c2ccncc2F)Cc2cccnc21` has an INHIBITION of -18.4%. In the case of `CCc1nnc(C2Cc3ccccc3CN2Cc2cc(C)on2)o1` (centres undefined), the INHIBITION is reported as 68.1%. Work on `Cc1nc(Nc2cnccn2)cc(C2CN(C(C)C)C2)n1` yielded an INHIBITION of -21.4%. Molecule `Cc1cncc(C(=O)N2C[C@@H](C(=O)O)[C@H](C(C)C)C2)c1` has an INHIBITION of 72.2%. With `Cc1ncsc1CNC(=O)NCC1(c2ccc3c(c2)OCO3)CC1` the INHIBITION was 70.2%. `CC(=O)N1CCc2[nH]cnc2C12CCN(C(=O)Cc1ccccn1)CC2` was tested, and the INHIBITION was 8.31%. With `Cn1nc(CNC(=O)C2CCC2)cc1C1CC1` the INHIBITION was -34.5%. With `CC(Cn1cccn1)NCc1nc(-c2ccsc2)no1` (centres undefined) the INHIBITION was 1.78%. With `O=C1C[C@@H]2[C@H](CCN2Cc2ccco2)N1c1ccsc1` the INHIBITION was 39.3%. With `Cc1c(Cl)cccc1NC(=O)CCNc1ccc(C#N)cn1` the INHIBITION was -128%. Work on `CCNc1nc(-c2cccnc2)c(-c2ccnc(NCCO)n2)s1` yielded an INHIBITION of -80.5%. For `CC(NCC1CCS(=O)(=O)CC1)c1cccc(OC(F)F)c1` (centres undefined), the INHIBITION was 2.97%. `CN(C)c1nccc(C2CCN(C(=O)CO)CC2)n1` gave an INHIBITION of -37%. For `CN(CCc1cccs1)CCc1nccs1`, the INHIBITION was 5.11%. Work on `Cc1ccc(NC2CCN(C(=O)c3cc(C)no3)CC2)nn1` yielded an INHIBITION of -25.85%. In the case of `Cc1nccn1CCC(=O)N1CCCN(CCCc2ccccc2)CC1`, the INHIBITION is reported as 51.5%. Work on `c1coc(CN2C[C@@H]3OCCN(CC4CCCO4)[C@@H]3C2)c1` (some centres undefined) yielded an INHIBITION of 41.6%. Work on `CN(C)CCN1CC[C@@H]2[C@@H]1CCN2C(=O)c1cccc(Cl)c1` yielded an INHIBITION of 40.4%. With `COc1ccc(CN2CCn3cc(CN4CCCCC4)nc3C2)cc1` the INHIBITION was 0.79%. `CN1CCN(C)C2(CCN(Cc3ccsc3)CC2)C1=O` was tested, and the INHIBITION was 5.04%. `COc1cccc(CC(=O)N2CCCC(c3nncn3C)C2)c1` (centres undefined) gave an INHIBITION of -26.6%. Molecule `COc1ncc(-c2cc(NCCN(C)C)nc3[nH]ccc23)c(OC)n1` has an INHIBITION of 49%. For `Cn1nc(C2CCCN(C(=O)Cc3ccsc3)C2)c2nccnc21` (centres undefined), the INHIBITION was 48.3%. `O=C(c1ccncc1)N1CCc2ncnc(C3CC3)c2CC1` gave an INHIBITION of 27.6%. For `Cc1nc(N2CCCC2)ncc1-c1cc(O)nc(N2CCCCC2)n1`, the INHIBITION was 36.6%. `Cc1ccc(C(N)=O)c(N2C[C@H]3OC(=O)N(C4CCCC4)[C@H]3C2)n1` gave an INHIBITION of -14.1%. Work on `COCCN1CCC(CNC(=O)C2(c3ccc(F)cc3)CCC2)CC1` yielded an INHIBITION of 8.64%. Work on `CN(C)C1CCN(C(=O)c2n[nH]c3c2CCN(CC2CCC2)C3)CC1` yielded an INHIBITION of -39%. With `Cn1cc(C(=O)N2CC[C@@H]3[C@@H]2CCN3Cc2cccnc2)cn1` the INHIBITION was 10.8%. Work on `O=C(c1ccno1)N1CCO[C@@H]2CC(COCc3ccccn3)C[C@H]21` (some centres undefined) yielded an INHIBITION of 8.6%. `COCC(=O)NCC1CCN(Cc2ccsc2)CC1` was tested, and the INHIBITION was -6.67%. `COc1cccc(OC2CN(C(=O)CCn3cnnn3)C2)c1` gave an INHIBITION of 55.9%. For `NC(=O)c1cccc(OCC(=O)N2CCCC(n3cccn3)C2)c1` (centres undefined), the INHIBITION was 57.5%. Molecule `O=C(CSCC1CC1)N1CCCN(c2ccc(F)cc2)CC1` has an INHIBITION of 59.4%. Molecule `CN(Cc1ccncc1)C(=O)NC1CCCN(c2ncccn2)C1` (centres undefined) has an INHIBITION of 36.1%. `Cc1cnn(CC2CN(CC(=O)Nc3ccncc3)CCO2)c1` (centres undefined) showed an INHIBITION of 11.2%. With `Cc1ccc(C(=O)NCCC2CN(c3cnn(C)c(=O)c3)CCO2)s1` (centres undefined) the INHIBITION was 24.7%. With `CCC(C)N1Cc2c(C(=O)N3CCCC3)nn(C)c2C1` (centres undefined) the INHIBITION was 23.1%. In the case of `CC(CNC(=O)Nc1ccc(C#N)cc1)N1CCc2ccccc21` (centres undefined), the INHIBITION is reported as 40.1%. `CS(=O)(=O)NCC1CCCN(C(=O)c2ccco2)C1` (centres undefined) showed an INHIBITION of -14.6%. For `CC(CCNC(=O)NCCNc1cnccn1)c1ccccc1` (centres undefined), the INHIBITION was -10.4%. For `COc1cccc(-c2nc(CNCCn3cccn3)cs2)c1`, the INHIBITION was 31.8%. `Cc1noc2nc3c(c(C(=O)/N=c4\[nH]nc(C(C)C)s4)c12)CCC3` gave an INHIBITION of 38%. `c1ccc(CNc2nc(N3CCOCC3)nc3nccnc23)cc1` was tested, and the INHIBITION was 30.7%. With `COc1ccccc1OC1CCN(C(=O)C2CCCN(C)C2)CC1` (centres undefined) the INHIBITION was 62.8%. For `CC(=O)c1cccc(OCCCC(=O)N(C)Cc2cnc(C)s2)c1`, the INHIBITION was 55.4%. In the case of `Cc1ccc(-c2nnc(SCC(=O)O)n2-c2ccc(C)cc2)cc1`, the INHIBITION is reported as 33.5%.
